This test deals with Phorbol Ester. Put plainly: selectivity profile across receptors and CYP450s – biochemical, Ricerca HitProfilingScreen, CYP450, set 2, selectivity assay for S1P4 agonist project, profiling panel (AID 540332). Conditions: at 30 µM; active compounds read high.

Calls of active or inactive are those of the source. The rule behind the calls is not given here.

Regarding `COCCN=C1S/C(=C\c2cc(C)n(-c3ccc(F)cc3F)c2C)C(=O)N1C`, the inhibition was 2% (inactive).

Source of the values: PubChem BioAssay AID540332 (The Scripps Research Institute Molecular Screening Center, 2011).
